The text below walks through data of ChEMBL document CHEMBL3988442, “University of Dundee, Small-Polar-MMV Screening Library” (2021).

SMILES strings stand for the structures. Out of some 48,000 compounds screened, about 13,000 (27%) showed an effect of 50% or more. The list shows a part of the results.

This assay has as its system Wolbachia pipientis. The experiment in a line: Anti-Wolbachia Cell-Based Screen. It is filed as functional. Details: scale not given: in the data most compounds retested in dose-response had high values. Conditions: 5 µM.
Consider `CCCS(=O)(=O)NC(C)C(=O)NCc1ccc(N2CCCC2)nc1` (stereo not drawn), for which the “Percent Effect” value is listed as 3.443%.

As for `CN(CC(O)C1CC1)C(=O)c1ccc(-c2nc(C3CC3)no2)cc1` (stereo not drawn), the “Percent Effect” value was 4.636%.

For the compound `O=C(c1cccs1)N1CCc2nnc(COc3cncnc3)n2CC1`, the “Percent Effect” value was 6.421%.

With `COCc1cnc2n1CCN(S(=O)(=O)c1c(C)nn(C)c1C)C2C` (stereo not drawn), the “Percent Effect” value is -6.968%.

Consider `c1coc(-c2noc(CN3CCC(c4ccn[nH]4)CC3)n2)c1`, for which the “Percent Effect” value stood at 3.524%.

For `FC(F)(F)c1ccnc(N2CCCCCC2)c1`, the “Percent Effect” value is 6.382%.

Turning to `Cn1c(CN2CCOCC2)cc(=O)c(O)c1CN1CCCCC1`, the “Percent Effect” value was determined as 117.1%.

Turning to `Cc1nc(CN2CCC(NS(C)(=O)=O)CC2)co1`, the “Percent Effect” value is -13.72%.

As for `Cc1nncn1CCNC(=O)C(C)(C)c1cccc(F)c1`, the “Percent Effect” value was -15.91%.

Consider `Cc1cccc(-c2nc(CN(Cc3cccs3)CC3CCCO3)no2)c1` (stereo not drawn), for which the “Percent Effect” value is on record as 0.4556%.

Consider `Cc1ccc2cc(CNCCN3CCCC3)c(=O)[nH]c2c1`, for which the “Percent Effect” value turned out to be 112.1%.

Take `O=C(c1ccccn1)N1CCc2c(nc(-c3ccncc3)[nH]c2=O)C1`: the “Percent Effect” value was -0.04653%.

As to `Cn1cc(C(=O)N2CCCC(n3cccn3)C2)c2ccccc21` (stereo not drawn), the “Percent Effect” value is listed as -10.45%.

`CN1CC(=O)N(c2ccsc2)CC12CCN(Cc1nccn1C)C2` (stereo not drawn): the “Percent Effect” value is 2.996%.

Consider `CCCc1noc(CN2CCCC2c2c(C)nn(C)c2OC)n1` (stereo not drawn), for which the “Percent Effect” value was -3.307%.

As for `O=C1CC(CNc2cncc(Br)c2)c2ccccc2N1` (stereo not drawn), the “Percent Effect” value is given as 11.7%.

Regarding `COCC(=O)NCc1cc(=O)n2c(n1)CN(Cc1nccs1)CCC2`, the “Percent Effect” value stood at 109.1%.

As to `CC(C)NC(=O)NC[C@H]1OC[C@@H](NCc2ccncc2)[C@@H]1O`, the “Percent Effect” value is on record as 2.532%.

For the compound `c1cncc(COCC2CN(Cc3ccco3)Cc3nccn3C2)c1` (stereo not drawn), the “Percent Effect” value is 6.885%.

As to `O=C(NCCc1cccnc1)NCCc1cccs1`, the “Percent Effect” value worked out at -0.2291%.

Take `Cc1occc1C(=O)NCC(=O)NCCCOc1ccc(F)cc1`: the “Percent Effect” value is -8.265%.

Turning to `CCOC(=O)[C@]12CCCN(Cc3ccco3)C[C@H]1CN(S(C)(=O)=O)C2.O=C(O)C(F)(F)F`, the “Percent Effect” value is 113.6%.

For `Cc1nccn1CCCn1cncc1-c1ccc2c(c1)CCC(C)N2C.Cl` (stereo not drawn), the “Percent Effect” value amounted to 102.7%.

As to `O=C(NCC1CCCN1Cc1ccccc1)NCC1(O)CCC1` (stereo not drawn), the “Percent Effect” value is on record as 10.62%.

`CCOC(=O)N1CCC(OC)c2ccccc2N(CC(=O)NC)C(=O)C1` (stereo not drawn): the “Percent Effect” value was 117.4%.

With `CC(C)C1CN(S(C)(=O)=O)CCCN1Cc1ccc(F)cc1` (stereo not drawn), the “Percent Effect” value is reported as 3.687%.

Turning to `O=C(NCCc1nnc2n1CCC2)N1CCC2(CCCCC2)C1`, the “Percent Effect” value is -5.882%.

As for `Cc1noc([C@@H]2C[C@H]3OCC[C@H]3N(S(=O)(=O)c3cccnc3)C2)n1.O=C(O)C(F)(F)F`, the “Percent Effect” value is reported as -2.374%.

With `O=S(=O)(Nc1cnc(N2CCCC2)nc1)c1ccc(C(F)(F)F)cc1`, the “Percent Effect” value is reported as 2.34%.

Consider `Cc1ncc(CNCCO)c2cc(C(=O)c3ccc(Br)cc3)oc12.Cl`, for which the “Percent Effect” value was determined as 215.6%.

For `Cl.c1cnc2[nH]c(C3CCCNC3)c(CN3CCCOCC3)c2c1` (stereo not drawn), the “Percent Effect” value turned out to be 94%.

As for `CSc1ccc(CNc2ccccc2CN2CCC(O)CC2)cc1`, the “Percent Effect” value is listed as -4.512%.

Take `N#Cc1cccc(Cl)c1NCCc1n[nH]c(=O)[nH]1`: the “Percent Effect” value was -15.54%.

Turning to `Cc1nc(N2CCOCC2)nc(C)c1NC(=O)COc1ccccc1`, the “Percent Effect” value is listed as 15.56%.

For the compound `Cn1cnnc1C1CCCN(C(=O)NCCc2ccccc2F)C1` (stereo not drawn), the “Percent Effect” value is -7.484%.

Consider `CC(C)(CNc1cn[nH]c(=O)c1Cl)c1ccc2c(c1)OCO2`, for which the “Percent Effect” value was found to be 11.94%.

In the case of `O=C(c1cnc(-c2ccccn2)s1)N1CCCC(n2cccn2)C1` (stereo not drawn), the “Percent Effect” value was determined as 116.5%.

In the case of `CN(C)CCNC(=O)c1ccc(OC2CCN(C3CCC3)CC2)c(Cl)c1`, the “Percent Effect” value was -4.706%.
